From PubChem BioAssay (NCATS)
Results filed as inconclusive are left out. A call without a number means that no potency is given here. Active and inactive are the calls of the source. Calls come from the whole dose curve; as a rule, active = well fitted inhibition curve with a large enough effect; inconclusive = small, poorly fitted or top-dose-only effect; inactive = no such curve, though single readings can be large or run the other way.

Test: qHTS assay for measurement of the activity of small molecule inhibitors on Zika virus induced Caspase-3 activity in human iPSC derived neural progenitor cells (hNPCs) (AID 1224857); note: nearly all actives have a fitted effect of over 65% in size; note: potency is the fitted concentration of half-maximal effect
Conditions: hNPCs ZIKV-induced caspase-3/7, Caspase-Glo luminescence, 6 h; series mostly up to 45.7 µM
Procedure, shortened: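 Quantitative HTS format: human iPSC neural progenitors, 1 h compound pretreatment, ZIKV 2 FFU/cell for 6 h at 37 C. Percent inhibition derived from luminescent caspase-3/7 signal between uninfected and infected controls.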

Compound	Potency
CCCCCCCCCCCCCCCC(=O)O	inactive
O=C(CN1CCN(Cc2ccc3c(c2)OCO3)CC1)N1c2ccccc2Sc2ccccc21	inactive
Nc1nc(N)c(-c2ccccc2)s1	inactive
CC(C)=CCOc1ccc(/C=C/C(=O)c2ccc(OCC=C(C)C)cc2OCC(=O)O)cc1	inactive
CCCCCCCCCCCCCCC[C@H](O)[C@@H](N)CO	inactive
NC(=O)C1(N2CCCCC2)CCN(CCCC(=O)c2ccc(F)cc2)CC1	inactive
O=C(O)P(=O)(O)O	inactive
C#C[C@]1(O)CC[C@H]2[C@@H]3CCC4=Cc5oncc5C[C@]4(C)[C@H]3CC[C@@]21C	inactive
NS(=O)(=O)c1ccc(Cl)c(S(N)(=O)=O)c1	inactive
O=C(Oc1cccc2cccnc12)c1ccccc1	inactive
C=C[C@H]1CN2CC[C@H]1C[C@@H]2[C@@H](O)c1ccnc2ccc(OC)cc12	inactive
CC1(C)OC[C@@H]2O[C@@]3(C(=O)O)OC(C)(C)O[C@H]3[C@@H]2O1	inactive
Oc1c(Cl)cc(Cl)c(Cl)c1Cc1c(O)c(Cl)cc(Cl)c1Cl	inactive
CC(C)(C)NC[C@H](O)COc1nsnc1N1CCOCC1	inactive
C=C[C@H]1CN2CC[C@H]1C[C@H]2[C@H](O)c1ccnc2ccc(OC)cc12	inactive
CN(C)CCC[C@@]1(c2ccc(F)cc2)OCc2cc(C#N)ccc21	inactive
CCCCCCCCOc1ccc(C(=O)c2ccccc2)c(O)c1	inactive
NC(=O)c1ccccc1O	inactive

Compound	Potency
CN(CCCN1c2ccccc2CCc2ccccc21)CC(=O)c1ccc(Cl)cc1	inactive
COc1ccc(C(=O)c2ccccc2)c(O)c1	inactive
CCOC(=O)[C@H](CCc1ccccc1)N[C@@H](C)C(=O)N1[C@H](C(=O)O)C[C@H]2CCCC[C@@H]21	inactive
COc1ccc(C(Cl)=C(c2ccc(OC)cc2)c2ccc(OC)cc2)cc1	inactive
NC(N)=NCc1cccc(I)c1	inactive
CCCCC(CC)COC(=O)c1ccc(N(C)C)cc1 (configuration not stated)	inactive
NC(N)=NN=C(/C=C/c1ccc([N+](=O)[O-])o1)/C=C/c1ccc([N+](=O)[O-])o1	31.6 µM (active)
Cc1cc2c(OCC(CNC(C)(C)C)OC(=O)c3ccccc3)cccc2[nH]1 (configuration not stated)	inactive
CCC(Cc1c(I)cc(I)c(N)c1I)C(=O)O (configuration not stated)	inactive
COc1cc(NS(=O)(=O)c2ccc(N)cc2)ncn1	inactive
COc1cc(C)nc(-n2nc(C)cc2OC)n1	inactive
CCOc1ccccc1C(N)=O	inactive
CCCCOC(=O)CC(CC(=O)OCCCC)(OC(C)=O)C(=O)OCCCC	inactive
NCCNc1cccc2ccccc12	inactive
Cc1ccc2c(Br)cc(Br)c(O)c2n1	inactive
OC[C@H]1O[C@@H]2O[C@H]3[C@H](O)[C@@H](O)[C@@H](O[C@H]4[C@H](O)[C@@H](O)[C@@H](O[C@H]5[C@H](O)[C@@H](O)[C@@H](O[C@H]6[C@H](O)[C@@H](O)[C@@H](O[C@H]7[C@H](O)[C@@H](O)[C@@H](O[C@H]8[C@H](O)[C@@H](O)[C@@H](O[C@H]1[C@H](O)[C@H]2O)O[C@@H]8CO)O[C@@H]7CO)O[C@@H]6CO)O[C@@H]5CO)O[C@@H]4CO)O[C@@H]3CO	inactive
c1ccc(-c2nc[nH]c2-c2ccccc2)cc1	inactive
CCCCCN=C(N)N/N=C/c1c[nH]c2ccc(OC)cc12	inactive

Test: qHTS assay for measurement of the activity of small molecule inhibitors on Zika virus induced Caspase-3 activity in human astrocytoma cells (AID 1224859)
Conditions: SNB-19 ZIKV-induced caspase-3/7, luminescence, 6 h; series mostly up to 45.7 µM
Procedure, shortened: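 Readout is luminescence from Caspase-Glo 3/7 added after a 6 h ZIKV infection (2 FFU/cell) of compound-pretreated (1 h) SNB-19 cells; data expressed as % inhibition versus uninfected and infected wells.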

Compound	outcome
CCCCCCCCCCCCCCCC(=O)O	inactive
O=C(CN1CCN(Cc2ccc3c(c2)OCO3)CC1)N1c2ccccc2Sc2ccccc21	inactive
Nc1nc(N)c(-c2ccccc2)s1	inactive
CC(C)=CCOc1ccc(/C=C/C(=O)c2ccc(OCC=C(C)C)cc2OCC(=O)O)cc1	inactive
CCCCCCCCCCCCCCC[C@H](O)[C@@H](N)CO	inactive
NC(=O)C1(N2CCCCC2)CCN(CCCC(=O)c2ccc(F)cc2)CC1	inactive
O=C(O)P(=O)(O)O	inactive
C#C[C@]1(O)CC[C@H]2[C@@H]3CCC4=Cc5oncc5C[C@]4(C)[C@H]3CC[C@@]21C	inactive
NS(=O)(=O)c1ccc(Cl)c(S(N)(=O)=O)c1	inactive
O=C(Oc1cccc2cccnc12)c1ccccc1	inactive
C=C[C@H]1CN2CC[C@H]1C[C@@H]2[C@@H](O)c1ccnc2ccc(OC)cc12	inactive
CC1(C)OC[C@@H]2O[C@@]3(C(=O)O)OC(C)(C)O[C@H]3[C@@H]2O1	inactive
Oc1c(Cl)cc(Cl)c(Cl)c1Cc1c(O)c(Cl)cc(Cl)c1Cl	inactive
CC(C)(C)NC[C@H](O)COc1nsnc1N1CCOCC1	inactive
C=C[C@H]1CN2CC[C@H]1C[C@H]2[C@H](O)c1ccnc2ccc(OC)cc12	inactive
CN(C)CCC[C@@]1(c2ccc(F)cc2)OCc2cc(C#N)ccc21	inactive
CCCCCCCCOc1ccc(C(=O)c2ccccc2)c(O)c1	inactive
NC(=O)c1ccccc1O	inactive

Compound	outcome
CN(CCCN1c2ccccc2CCc2ccccc21)CC(=O)c1ccc(Cl)cc1	inactive
COc1ccc(C(=O)c2ccccc2)c(O)c1	inactive
CCOC(=O)[C@H](CCc1ccccc1)N[C@@H](C)C(=O)N1[C@H](C(=O)O)C[C@H]2CCCC[C@@H]21	inactive
COc1ccc(C(Cl)=C(c2ccc(OC)cc2)c2ccc(OC)cc2)cc1	inactive
NC(N)=NCc1cccc(I)c1	inactive
CCCCC(CC)COC(=O)c1ccc(N(C)C)cc1 (configuration not stated)	inactive
NC(N)=NN=C(/C=C/c1ccc([N+](=O)[O-])o1)/C=C/c1ccc([N+](=O)[O-])o1	inactive
Cc1cc2c(OCC(CNC(C)(C)C)OC(=O)c3ccccc3)cccc2[nH]1 (configuration not stated)	inactive
CCC(Cc1c(I)cc(I)c(N)c1I)C(=O)O (configuration not stated)	inactive
COc1cc(NS(=O)(=O)c2ccc(N)cc2)ncn1	inactive
COc1cc(C)nc(-n2nc(C)cc2OC)n1	inactive
CCOc1ccccc1C(N)=O	inactive
CCCCOC(=O)CC(CC(=O)OCCCC)(OC(C)=O)C(=O)OCCCC	inactive
NCCNc1cccc2ccccc12	inactive
Cc1ccc2c(Br)cc(Br)c(O)c2n1	inactive
OC[C@H]1O[C@@H]2O[C@H]3[C@H](O)[C@@H](O)[C@@H](O[C@H]4[C@H](O)[C@@H](O)[C@@H](O[C@H]5[C@H](O)[C@@H](O)[C@@H](O[C@H]6[C@H](O)[C@@H](O)[C@@H](O[C@H]7[C@H](O)[C@@H](O)[C@@H](O[C@H]8[C@H](O)[C@@H](O)[C@@H](O[C@H]1[C@H](O)[C@H]2O)O[C@@H]8CO)O[C@@H]7CO)O[C@@H]6CO)O[C@@H]5CO)O[C@@H]4CO)O[C@@H]3CO	inactive
c1ccc(-c2nc[nH]c2-c2ccccc2)cc1	inactive
CCCCCN=C(N)N/N=C/c1c[nH]c2ccc(OC)cc12	inactive
